Each structure is given as a SMILES string. Where “and” joins values, the source holds several entries; their conditions need not be identical. Equal entries are not always repeated. The whole screen tested about 260,000 compounds, of which about 1,500 (0.58%) were called active. About 5% were inconclusive and are not listed.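 How the source made its calls: active means inhibition above a set limit at one or more doses, reproduced on every date tested; inconclusive means results disagree between test dates, or hit never tested in dose response; inactive means the rest.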 Not all results are given here. Results with a measured potency or affinity are listed apart.

The test addresses Virion infectivity factor (Human immunodeficiency virus type 1 group M subtype B (isolate BH10)) + Virion infectivity factor (Human immunodeficiency virus type 1 group M subtype B (isolate BRU/LAI)) + Virion infectivity factor (Human immunodeficiency virus type 1 group M subtype B (isolate PCV12)) + Virion infectivity factor (Human immunodeficiency virus type 1 group M subtype B (isolate HXB2)) + DNA dC->dU-editing enzyme APOBEC-3G (Homo sapiens) (UniProt P69720+P69721+P69722+P69723+Q9HC16). As to the kind of experiment: HIV-1 Vif–A3G interaction blockers – biochemical, TR-FRET, GST-Vif 1-94, biotin-A3G peptide, dose response retest, primary screen (AID 1117319).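 Further: Vif residues 1-94 fused to GST binding biotinylated APOBEC3G peptide 110-148; 0% = full assay without inhibitor and 100% = GST in place of GST-Vif.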 As to conditions: TR-FRET GST-Vif / biotin-A3G peptide binding; hits give high values.
On to `Cc1ccc2c(C)c(C(=O)NCCc3ccco3)oc2c1C`, for which the inhibition is -1.77% (inactive). As to `CN(CC(=O)Nc1ccc(Cl)c(C(F)(F)F)c1)C(=O)c1cc(=O)[nH]c2ccccc12`, the inhibition was 1.56% (inactive). As for `Cc1ccc(C(=O)CCC(=O)Nc2ccc(C)cn2)cc1`, the inhibition is -9.87% (inactive). On to `Cc1ccnc(NC(=O)CCC(=O)N(CC(=O)NCc2ccccc2)c2ccc3c(c2)OCO3)c1`, for which the inhibition is 12.1% (inactive). In the case of `Cc1cc(C)nc(SCc2cc(=O)c(OC(=O)c3ccc(Cl)c([N+](=O)[O-])c3)co2)n1`, the inhibition was 31.3% (inactive).

With `CN(C1=C(NC(=O)c2ccccc2)C(=O)c2ccccc2C1=O)C1CCS(=O)(=O)C1` (stereo unspecified), the inhibition is 23.9% (inactive). For `CN(c1ccc(C(=O)Nc2ccc(Cl)cn2)cc1)S(=O)(=O)c1ccccc1`, the inhibition was 18.3% (inactive). To `Fc1cccc(NC(=S)N2CCCCC2)c1` belongs 1.92% (inactive); to `Cc1ccc(CC(NC(=O)c2ccccc2)C(=O)N2CCCC2C(=O)O)cc1` (stereo unspecified), -0.14% (inactive). Turning to `O=C(O/N=C1\CCS(=O)(=O)c2sccc21)C1CC1`, the inhibition is -8.69% (inactive). Regarding `Nc1c(Cl)cc2c(c1Oc1ccccc1)C(=O)c1ccccc1C2=O`, the inhibition is 7.9% (inactive). Turning to `O=C1C(Cl)=C(NCCc2ccccc2)C(=O)c2ccccc21`, the inhibition was 14.2% (inactive). Turning to `Cc1ccc(NS(=O)(=O)c2ccc(C(=O)N3CCCC(C(F)(F)F)C3)cc2)cc1` (stereo unspecified), the inhibition was -6.68% (inactive).

For `O=C1/C(=C/c2ccccn2)SC(=S)N1c1cccc(O)c1`, the inhibition was 1.67% (inactive).

As to `O=C(COc1ccccc1F)Nc1ccc2[nH]c(=O)[nH]c2c1`, the inhibition was -2.63% (inactive). For `COC(=O)c1cc(NC(=O)c2cc(-c3ccc(Cl)cc3)oc2C(F)(F)F)ccc1N1CCOCC1`, the inhibition is -11.7% (inactive). Consider `CSCCC(NC(=O)/C(=C/c1ccco1)NC(=O)c1ccc(Br)o1)C(=O)O` (stereo unspecified), for which the inhibition is 13.7% (inactive). In the case of `CC(C)C(NC(=O)/C(=C/c1ccco1)NC(=O)c1ccc(Br)o1)C(=O)O` (stereo unspecified), the inhibition is 25.7% (inactive). To `COc1cc(/C(O)=C(\C#N)c2nc3ccccc3[nH]2)cc(OC)c1OC` belongs 3.24% (inactive).

Regarding `O=C(COc1ccc2c(c1)CCC2)N1CCN(c2ccc(F)cc2)CC1`, the inhibition is 4.96% (inactive).

Turning to `Cc1ccc(Cl)cc1N1CCN(C(=O)COc2ccc(S(=O)(=O)NC(C)C)cc2)CC1`, the inhibition was 6.57% (inactive). On to `Cc1cc(C)n(CC(O)COc2ccccc2[N+](=O)[O-])n1` (stereo unspecified), for which the inhibition is 10.6% (inactive).

In the case of `COc1ccc(C2C(C#N)=C(N)Oc3c2oc(CO)cc3=O)cc1` (stereo unspecified), the inhibition was -2.28% (inactive). To `N#CC1=C(N)Oc2c(oc(CO)cc2=O)C1c1cccs1` (stereo unspecified) belongs 26.6% (inactive); to `O=C(OCC(=O)N1CCc2ccccc21)c1ccccn1`, -3.08% (inactive). For `Cc1ccc(S(=O)(=O)N2CCOCC2)cc1C(=O)NC1CCCCC1`, the inhibition was 1.31% (inactive). As to `CCOC(=O)c1sc2nc(CC(=O)OC)nc(NCc3ccc(F)cc3)c2c1C`, the inhibition is -3.02% (inactive). As to `CCOC(=O)c1sc2nc(CC(=O)OC)nc(NCc3ccc(Cl)cc3)c2c1C`, the inhibition was -0.39% (inactive) and -4.73% (inactive). For `CC(Oc1cccc(Cl)c1)C(=O)NNC(=O)c1cccnc1` (stereo unspecified), the inhibition was -4.59% (inactive). For the compound `COC(=O)c1ccc(N)cc1O`, the inhibition was -0.17% (inactive). `COC(=O)c1ccc(C(=O)OC)c(=O)[nH]1`: the inhibition is 0.04% (inactive). In the case of `Cc1nc2nc(-c3ccccc3)[nH]n2c(=O)c1C`, the inhibition is 21.8% (inactive). As for `Cn1c(=O)c2c(-c3ccccc3)n(Cc3ccccn3)cc2n(C)c1=O`, the inhibition was -0.87% (inactive). As for `CC(=O)Nc1ccc(N2C(=O)CC(Sc3nc(C)cc(C)n3)C2=O)cc1` (stereo unspecified), the inhibition was 2.02% (inactive). To `CN(C)S(=O)(=O)c1ccc(N2CCCC2)c(C(=O)Nc2ccc(N3CCOCC3)cc2)c1` belongs -0.06% (inactive); to `CC(=O)NCCc1ccc(C(=O)COC(=O)c2cccn2C)cc1`, -0.53% (inactive); to `O=C(N/N=C/c1ccc(Cl)cc1Cl)C1CCN(c2ncc(C(F)(F)F)cc2Cl)CC1`, 0.03% (inactive).

As for `COc1ccc(OC)c(/C=C/C(=O)c2ccc(Cl)cc2)c1`, the inhibition is -4.03% (inactive). Turning to `COc1cccc(/C=C/C(=O)c2ccc3c(c2)OCCO3)c1OC`, the inhibition was -6.76% (inactive). On to `COc1ccc(C(=O)/C=C/c2ccc(OC)cc2OC)c(O)c1`, for which the inhibition is -6.99% (inactive). As to `CN(C)/C=C/C(=O)/C=C/c1ccc(Cl)cc1Cl`, the inhibition was 0.37% (inactive). Turning to `COc1ccc(NC(=O)/C=C/c2cc(Br)ccc2OC)cc1`, the inhibition was -0.44% (inactive). To `NNC(=O)/C=C/c1ccc(Cl)cc1Cl` belongs -9.79% (inactive); to `COc1cccc(/C=C/C(=O)c2cccc([N+](=O)[O-])c2)c1OC`, -0.4% (inactive); to `COc1ccc(/C=C/C(=O)c2ccccc2)c(OC)c1`, 2.19% (inactive).

Turning to `Cn1c(=O)c2c(nc(CN3CCN(Cc4ccccc4)CC3)n2Cc2ccc(F)cc2)n(C)c1=O`, the inhibition is 8.38% (inactive).

For the compound `COc1cccc(CNC(=O)CCc2nc3cc(S(=O)(=O)N4CCOCC4)ccc3n2C)c1`, the inhibition is -1.52% (inactive).

As for `COc1ccc(-c2nnc(SCC(=O)c3ccc[nH]3)o2)cc1`, the inhibition is 0.99% (inactive). Regarding `O=C(Oc1ccccc1-c1nnco1)c1ccc(Cl)cc1`, the inhibition was 5.13% (inactive). As to `COc1ccc(/C=C/C(=O)c2ccc(OC)cc2OC)cc1`, the inhibition is -1.1% (inactive). With `COc1ccc(C=CC(=O)c2cc(O)ccc2O)cc1`, the inhibition is -0.99% (inactive). Regarding `COc1ccccc1/C=C/C(=O)c1ccccc1`, the inhibition was 3.38% (inactive).

For the compound `COc1ccccc1C=CC(=O)C=Cc1ccccc1OC`, the inhibition was 7.01% (inactive).

For the compound `Cc1nc(C(=O)N/N=C/c2[nH]ncc2Br)cs1`, the inhibition is 8.49% (inactive). Take `COc1ccc(O)c(C(=O)c2cnn(S(=O)(=O)c3ccc(C)cc3)c2)c1`: the inhibition is 4.82% (inactive). In the case of `CC1(C)CN(c2ccccc2)N(Cc2ccc(F)cc2)C1=O` it was -1.71% (inactive); in that of `NC(=O)C1(C(=O)O)OC1(c1ccc(Cl)cc1)c1ccccc1Cl` (stereo unspecified), 5.1% (inactive); in that of `CC(C)CCNC(=O)c1ccc2c(SCC(=O)O)c3c(nc2c1)CCCC3`, 25.7% (inactive). `CCN(CC)CCCNC(=O)c1ccc2c(SCC(=O)O)c3c(nc2c1)CCC3`: the inhibition is 27.5% (inactive). Take `COc1cc(NC(=O)c2ccc3c(SCC(=O)O)c4c(nc3c2)CCC4)cc(OC)c1OC`: the inhibition was 22.2% (inactive). To `CCOc1ccc(NC(=O)c2ccc3c(SCC(=O)O)c4c(nc3c2)CCCC4)cc1` belongs 2.98% (inactive); to `CN1CCN(C(=O)c2ccc(CN3CCOCC3)cc2)CC1`, -3.34% (inactive). To `Cc1cc(NS(=O)(=O)c2ccc(NC(=O)CSc3nnc(-c4ccco4)n3C)cc2)nc(C)n1` belongs 2.91% (inactive); to `O=C(Nc1ccccc1Cl)Nc1ccnn1C1CCN(C(=O)c2cscn2)CC1`, 5.94% (inactive); to `C=CCn1c(SCC(=O)NC2CC2)nc2ccccc2c1=O`, 1.47% (inactive). For `O=C(/C=C/Nc1ccc(Oc2ccccc2)cc1)c1ccco1`, the inhibition was 12.6% (inactive). Take `O=C(/C=C/Nc1ccc(F)cc1)c1ccco1`: the inhibition was 10.5% (inactive). Take `NS(=O)(=O)c1ccc(NC(=O)C2CCCN(S(=O)(=O)c3ccc(F)cc3)C2)cc1` (stereo unspecified): the inhibition was -11.9% (inactive). To `Cc1ccc(N(CC(=O)NCc2cccnc2)S(C)(=O)=O)cc1C` belongs -4.47% (inactive); to `COc1cccc(N(CC(=O)NCc2cccnc2)S(C)(=O)=O)c1`, -2.81% (inactive); to `CN1CCN(c2ccccc2NC(=O)c2ccc(Br)o2)CC1`, 0.41% (inactive). Consider `O=C(Nc1ccccc1N1CCOCC1)c1ccc(Br)o1`, for which the inhibition is 7.09% (inactive). On to `O=C(O)c1cc(-c2ccc(N3CCOCC3)cc2)nn1-c1ccc(F)cc1`, for which the inhibition was 18.4% (inactive).

Turning to `Cn1cnc(S(=O)(=O)N2CCc3ccccc32)c1`, the inhibition was 3.79% (inactive). In the case of `c1cc2c3c(cccc3c1)NC1(CCCCC1)N2` it was 10.4% (inactive); in that of `c1cc2c3c(cccc3c1)NC1(CCCC1)N2`, 2.08% (inactive).

In the case of `Cc1cc(=O)[nH]c(SCCCOc2ccc3c(c2)CCC3)n1`, the inhibition is -0.15% (inactive).

As for `Cn1c(SCC(=O)NCc2ccco2)nnc1-c1cccs1`, the inhibition is -8.22% (inactive).

For `CC(C)n1nnnc1SCC(=O)NCc1ccco1`, the inhibition was 20% (inactive). In the case of `CCn1nnnc1SCC(=O)NCc1ccco1`, the inhibition was 21.2% (inactive). In the case of `CCn1c(SCC(=O)NC(=O)NCc2ccco2)nnc1-c1cccs1`, the inhibition is -5.61% (inactive). As for `Clc1ccccc1Cc1noc(CN2CCCCC2c2ccccn2)n1` (stereo unspecified), the inhibition is 2.88% (inactive).

Regarding `COc1cccc(OCc2nnc(SCC(=O)N3c4ccccc4Sc4ccc(Cl)cc43)o2)c1`, the inhibition is 8.84% (inactive). Consider `O=C(CN(C(=O)Cn1nnc(-c2ccc(F)cc2)n1)c1cnc2ccccc2c1)NCC1CCCO1` (stereo unspecified), for which the inhibition is -11.4% (inactive).

Turning to `Cc1cc(=O)n2[nH]c(-c3sccc3-n3c(C)ccc3C)cc2n1`, the inhibition is -3.07% (inactive). With `Cc1cc(C)n2nc(-c3ccsc3-n3c(C)ccc3C)cc2n1`, the inhibition is 16.4% (inactive). In the case of `O=C(c1ccccc1)c1n[nH]c(-c2ccccc2)cc1=O`, the inhibition was 0.47% (inactive). Regarding `CCOC(=O)N1CCC(NC(=O)c2cnn3cccnc23)CC1`, the inhibition was -2.64% (inactive).

With `O=C(O)CCCC(=O)Nc1c(F)c(F)c(F)c(F)c1F`, the inhibition was 3.4% (inactive). As for `O=C(CCSCCC(=O)Nc1c(F)c(F)c(F)c(F)c1F)Nc1c(F)c(F)c(F)c(F)c1F`, the inhibition is -9.21% (inactive). Regarding `CN(C)c1nc(NNC(=O)c2ccccc2)nc(N(C)C)n1`, the inhibition was -5.34% (inactive). In the case of `C=CCn1c(SCC(=O)c2cccs2)nc2sc(C)c(C)c2c1=O` it was -46.6% (inactive). For the compound `C=CCn1c(SCC(=O)Nc2cc(C)on2)nc2sc(C)c(C)c2c1=O`, the inhibition was -2.76% (inactive). As for `CCN(CC(=O)Nc1c(F)cccc1F)C(=O)c1ccc2c(c1)S(=O)(=O)N=C1CCCCCN12`, the inhibition is -6.51% (inactive). On to `O=C(/C=C/c1ccc(O)c(O)c1)c1ccccc1O`, for which the inhibition was 13.2% (inactive). Regarding `COc1cc(/C=C/C(=O)OCC(=O)NCC2CCCCC2)ccc1O`, the inhibition was -4.25% (inactive).

The values above are taken from PubChem BioAssay AID1117319 (Southern Research Institute, 2015).
